Reference: the supplement of paper PMC10849652
About 7,900 targets were measured; listed, in parts, are those with a hit and a random draw of the rest. About 0.6% of all pairs of compound and target were hits.

What was measured:
Assay in all cases: log2 fold change, soluble protein after heating vs DMSO (PISA); higher = thermal stabilisation; K562 cells, 10 uM, 30 min; active = over 0.2 and 3.5 SD of the protein, either way, in both replicates (recomputed)
[1] = compound: C1=CC=C(C=C1)[C@H](COC2=CC3=C(C=C2)NC(=O)N3)NC(=O)C4=CC=CN(C4=O)CC5=CC(=C(C=C5)F)F
Outline: (§1)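 Thermal stability values are relative to control samples and come from duplicates. They are expressed as log2 fold changes. For measurement, K562 cells (2×10^6 cells/mL) received 10 μM compound for 30 min, and aliquots were heated for 3 min over 48°C-58°C, pooled, and extracted at 4°C in PBS with 0.5% NP-40. Soluble protein, the supernatant after 21,000xg for 90 min, was quantified by TMTpro 16plex LC-MS/MS with equalised channel sums.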

[2] = compound: CC1=C(SC2=C1C(=N[C@H](C3=NN=C(N32)C)CC(=O)N)C4=CC=C(C=C4)Cl)C
Outline: as §1

[3] = compound: CC1=C2C(=CC=C1)N=C(N(C2=O)C3=CC=CC=C3C)CN4C=NC5=C(N=CN=C54)N
Outline: as §1

[4] = compound: Cc1sc2c(c1C)C(c1ccc(Cl)cc1)=N[C@@H](CC(=O)OC(C)(C)C)c1nnc(C)n1-2
Outline: as §1

[5] = compound: c1ccc([C@@H]2C[C@H]2NC2CCNCC2)cc1
Outline: as §1

Measured: log2 fold change

CMTR1 (UniProt Q8N1G2)
inactive: [1] -0.008 | [2] 0.033 | [3] 0.07 | [4] -0.009 | [5] -0.04

CDK8 (UniProt P49336)
inactive: [1] 0 | [2] -0.043 | [3] 0.018 | [4] 0.035 | [5] -0.129

CETN3 (UniProt O15182)
Chain of UniProt O15182 (O15182 whole entry, looked up): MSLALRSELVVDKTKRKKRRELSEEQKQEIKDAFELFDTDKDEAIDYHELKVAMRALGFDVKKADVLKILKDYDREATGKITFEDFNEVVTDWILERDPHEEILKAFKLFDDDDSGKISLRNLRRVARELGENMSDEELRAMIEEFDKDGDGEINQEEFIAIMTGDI
inactive: [1] 0.019 | [2] -0.055 | [3] 0.109 | [4] 0.008 | [5] -0.014

CHD4 isoform 2 (UniProt Q14839)
inactive: [1] -0.065 | [2] 0 | [3] 0.021 | [4] 0.049 | [5] 0.032

CNOT1 (UniProt A5YKK6)
inactive: [1] -0.02 | [2] 0.021 | [3] 0.031 | [4] -0.017 | [5] -0.021

COQ7 (UniProt Q99807)
inactive: [1] -0.038 | [2] 0.016 | [3] 0.029 | [4] 0.014 | [5] 0.048

CAMKK2 (UniProt Q96RR4)
inactive: [1] -0.047 | [2] 0.388 | [3] 0.023 | [4] 0.019 | [5] 0.149

CAMSAP1 isoform 3 (UniProt Q5T5Y3)
inactive: [1] -0.06 | [2] 0.083 | [3] 0.221 | [4] 0.016 | [5] 0.02

CSNK2A1 (UniProt P68400)
inactive: [1] 0.018 | [2] 0.033 | [3] 0.018 | [4] -0.008 | [5] 0.02

CASC3 (UniProt O15234)
inactive: [1] 0.02 | [2] 0.044 | [3] 0.015 | [4] 0.244 | [5] 0.025

CIT isoform 4 (UniProt O14578)
Chain of UniProt O14578 (O14578 whole entry, looked up): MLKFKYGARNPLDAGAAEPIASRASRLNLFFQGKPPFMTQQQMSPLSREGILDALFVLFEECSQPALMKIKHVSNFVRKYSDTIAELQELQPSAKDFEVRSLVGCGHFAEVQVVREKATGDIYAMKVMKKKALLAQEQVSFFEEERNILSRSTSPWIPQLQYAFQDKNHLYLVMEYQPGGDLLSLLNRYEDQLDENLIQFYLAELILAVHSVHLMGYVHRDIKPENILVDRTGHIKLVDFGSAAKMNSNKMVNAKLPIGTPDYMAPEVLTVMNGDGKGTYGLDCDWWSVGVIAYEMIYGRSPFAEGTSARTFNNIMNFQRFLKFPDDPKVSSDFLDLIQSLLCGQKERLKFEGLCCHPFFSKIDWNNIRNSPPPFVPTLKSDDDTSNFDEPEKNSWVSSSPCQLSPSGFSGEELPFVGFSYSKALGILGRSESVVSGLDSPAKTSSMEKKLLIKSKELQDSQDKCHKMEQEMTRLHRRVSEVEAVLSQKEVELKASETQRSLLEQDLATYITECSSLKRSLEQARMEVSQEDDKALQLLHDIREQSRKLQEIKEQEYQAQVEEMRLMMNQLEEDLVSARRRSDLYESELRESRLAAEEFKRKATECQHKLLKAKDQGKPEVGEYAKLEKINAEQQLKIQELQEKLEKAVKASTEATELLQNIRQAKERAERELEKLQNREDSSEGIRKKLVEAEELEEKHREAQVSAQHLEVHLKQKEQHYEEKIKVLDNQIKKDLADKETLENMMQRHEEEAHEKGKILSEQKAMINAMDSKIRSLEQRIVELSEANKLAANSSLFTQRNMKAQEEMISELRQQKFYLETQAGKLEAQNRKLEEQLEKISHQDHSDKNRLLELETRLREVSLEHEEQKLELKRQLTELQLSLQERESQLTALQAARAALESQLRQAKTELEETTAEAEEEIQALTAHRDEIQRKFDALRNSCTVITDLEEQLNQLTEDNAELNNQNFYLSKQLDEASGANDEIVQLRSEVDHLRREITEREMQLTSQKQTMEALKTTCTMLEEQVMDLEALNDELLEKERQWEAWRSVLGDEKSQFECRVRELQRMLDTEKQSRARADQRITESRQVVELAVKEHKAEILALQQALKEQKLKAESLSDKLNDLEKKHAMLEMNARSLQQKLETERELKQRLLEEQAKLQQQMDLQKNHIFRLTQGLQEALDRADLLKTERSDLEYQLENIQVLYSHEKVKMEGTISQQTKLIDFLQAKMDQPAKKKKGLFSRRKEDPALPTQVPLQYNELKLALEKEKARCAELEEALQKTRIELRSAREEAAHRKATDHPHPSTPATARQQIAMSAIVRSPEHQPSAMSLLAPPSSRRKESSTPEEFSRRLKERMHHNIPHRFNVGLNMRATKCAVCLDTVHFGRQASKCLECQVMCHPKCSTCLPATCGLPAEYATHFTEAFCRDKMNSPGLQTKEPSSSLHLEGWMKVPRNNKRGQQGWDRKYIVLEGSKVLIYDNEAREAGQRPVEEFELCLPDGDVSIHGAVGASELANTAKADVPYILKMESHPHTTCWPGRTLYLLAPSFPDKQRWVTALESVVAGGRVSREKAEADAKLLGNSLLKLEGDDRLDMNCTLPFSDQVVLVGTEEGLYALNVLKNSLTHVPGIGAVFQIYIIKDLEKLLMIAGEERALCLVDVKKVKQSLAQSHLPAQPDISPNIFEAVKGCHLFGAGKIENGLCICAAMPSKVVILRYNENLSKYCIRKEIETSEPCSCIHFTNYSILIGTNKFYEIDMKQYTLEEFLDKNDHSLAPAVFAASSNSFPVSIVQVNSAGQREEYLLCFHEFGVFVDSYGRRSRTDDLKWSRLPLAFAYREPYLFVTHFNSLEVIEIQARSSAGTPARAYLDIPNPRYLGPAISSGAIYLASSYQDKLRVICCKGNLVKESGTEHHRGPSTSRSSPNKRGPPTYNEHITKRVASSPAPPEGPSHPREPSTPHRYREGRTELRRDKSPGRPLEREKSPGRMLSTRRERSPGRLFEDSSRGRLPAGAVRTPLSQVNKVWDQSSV
inactive: [1] -0.055 | [2] 0.002 | [3] 0.001 | [4] -0.011 | [5] 0.009

CLUH, A0A494C0R8
inactive: [1] -0.121 | [2] -0.004 | [3] 0.025 | [4] 0.152 | [5] 0.096

CSTF2 (UniProt P33240)
inactive: [1] 0.017 | [2] 0.04 | [3] 0.057 | [4] -0.026 | [5] 0.021

CNTN4 (UniProt Q8IWV2)
inactive: [1] 0.093 | [2] 0.154 | [3] 0.103 | [4] -0.075 | [5] -0.106

CALCOCO2 isoform 4 (UniProt Q13137)
inactive: [1] -0.036 | [2] -0.002 | [3] -0.04 | [4] 0.049 | [5] 0.026

CALB1 (UniProt P05937)
inactive: [1] 0.001 | [2] 0.009 | [3] -0.045 | [4] -0.068 | [5] 0.026

CHST11 (UniProt Q9NPF2)
inactive: [1] 0.018 | [2] -0.061 | [3] 0.055 | [4] 0.007 | [5] -0.139

CLPTM1L (UniProt Q96KA5)
Chain of UniProt Q96KA5 (Q96KA5 whole entry, looked up): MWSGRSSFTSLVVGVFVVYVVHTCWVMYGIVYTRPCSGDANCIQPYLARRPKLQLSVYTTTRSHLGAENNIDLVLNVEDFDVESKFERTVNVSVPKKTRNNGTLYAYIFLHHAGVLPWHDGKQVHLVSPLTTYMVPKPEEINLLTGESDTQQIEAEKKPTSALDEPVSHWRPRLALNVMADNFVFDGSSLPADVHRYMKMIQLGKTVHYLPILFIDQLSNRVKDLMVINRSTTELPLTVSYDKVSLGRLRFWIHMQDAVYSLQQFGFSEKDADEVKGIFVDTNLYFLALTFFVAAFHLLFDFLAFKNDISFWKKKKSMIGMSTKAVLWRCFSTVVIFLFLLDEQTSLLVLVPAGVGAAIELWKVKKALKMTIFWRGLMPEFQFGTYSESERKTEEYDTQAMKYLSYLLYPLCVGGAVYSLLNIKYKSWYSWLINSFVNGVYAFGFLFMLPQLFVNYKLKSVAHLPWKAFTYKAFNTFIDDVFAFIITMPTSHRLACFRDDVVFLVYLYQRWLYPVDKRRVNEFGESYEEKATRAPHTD
inactive: [1] -0.011 | [2] 0.013 | [3] 0.024 | [4] -0.145 | [5] 0.01

CCNK isoform 4 (UniProt O75909)
inactive: [1] 0.045 | [2] -0.115 | [3] 0.015 | [4] 0.103 | [5] 0.069

CHAMP1 (UniProt Q96JM3)
inactive: [1] -0.073 | [2] 0.044 | [3] 0.022 | [4] -0.051 | [5] -0.006

CLINT1 (UniProt Q14677)
Chain of UniProt Q14677 (Q14677 whole entry, looked up): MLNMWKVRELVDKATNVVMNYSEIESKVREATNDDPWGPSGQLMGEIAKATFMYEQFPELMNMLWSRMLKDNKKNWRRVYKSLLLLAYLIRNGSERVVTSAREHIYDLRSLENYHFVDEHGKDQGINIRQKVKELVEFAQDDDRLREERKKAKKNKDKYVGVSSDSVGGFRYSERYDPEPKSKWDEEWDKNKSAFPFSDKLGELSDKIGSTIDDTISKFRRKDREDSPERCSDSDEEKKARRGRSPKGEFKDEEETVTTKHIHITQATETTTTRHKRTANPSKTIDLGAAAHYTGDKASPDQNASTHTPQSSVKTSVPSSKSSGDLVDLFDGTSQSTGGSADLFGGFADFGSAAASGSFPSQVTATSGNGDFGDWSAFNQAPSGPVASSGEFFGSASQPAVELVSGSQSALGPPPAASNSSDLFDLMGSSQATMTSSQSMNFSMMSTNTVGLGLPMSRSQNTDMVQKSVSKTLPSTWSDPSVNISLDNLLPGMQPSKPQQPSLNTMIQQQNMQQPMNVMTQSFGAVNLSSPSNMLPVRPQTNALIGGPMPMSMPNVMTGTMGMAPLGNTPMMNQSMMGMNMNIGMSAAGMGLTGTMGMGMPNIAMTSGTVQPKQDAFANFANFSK
inactive: [1] 0.063 | [2] 0.131 | [3] -0.005 | [4] -0.009 | [5] 0.157

CDK13 (UniProt Q14004)
inactive: [1] 0.031 | [2] 0.019 | [3] -0.017 | [4] 0.161 | [5] -0.004

C9orf72 (UniProt Q96LT7)
inactive: [1] 0.02 | [2] 0.009 | [3] 0.085 | [4] -0.115 | [5] 0.002

CASP2 (UniProt P42575)
inactive: [1] -0.039 | [2] 0.016 | [3] 0.027 | [4] -0.01 | [5] -0.039

COMMD2 (UniProt Q86X83)
inactive: [1] -0.029 | [2] 0.053 | [3] 0 | [4] -0.199 | [5] 0.04

CBX5 (UniProt P45973)
inactive: [1] -0.001 | [2] 0.029 | [3] 0.05 | [4] 0.016 | [5] 0.008

CDC123 (UniProt O75794)
inactive: [1] -0.036 | [2] 0 | [3] 0.03 | [4] -0.018 | [5] -0.029

CCZ1 (UniProt P86791)
inactive: [1] 0.011 | [2] 0.009 | [3] 0.02 | [4] 0.017 | [5] -0.024

CDK6 (UniProt Q00534)
inactive: [1] -0.005 | [2] -0.002 | [3] 0.005 | [4] -0.036 | [5] -0.055

CSNK1A1 (UniProt P48729)
inactive: [1] 0.048 | [2] 0 | [3] 0.008 | [4] 0.046 | [5] 0.02

CORO2A (UniProt Q92828)
inactive: [1] -0.057 | [2] -0.041 | [3] 0.061 | [4] 0.045 | [5] 0.071

CEPT1 (UniProt Q9Y6K0)
inactive: [1] -0.064 | [2] 0.105 | [3] 0.074 | [4] -0.121 | [5] -0.054

CCNB1 (UniProt P14635)
inactive: [1] -0.004 | [2] 0.036 | [3] 0.015 | [4] -0.007 | [5] 0.026

CHERP (UniProt Q8IWX8)
inactive: [1] -0.023 | [2] -0.07 | [3] 0.008 | [4] 0.101 | [5] 0.018

CENPE (UniProt Q02224)
inactive: [1] -0.005 | [2] -0.139 | [3] 0.049 | [4] -0.001 | [5] -0.362

CSK (UniProt P41240)
Chain of UniProt P41240 (P41240 whole entry, looked up): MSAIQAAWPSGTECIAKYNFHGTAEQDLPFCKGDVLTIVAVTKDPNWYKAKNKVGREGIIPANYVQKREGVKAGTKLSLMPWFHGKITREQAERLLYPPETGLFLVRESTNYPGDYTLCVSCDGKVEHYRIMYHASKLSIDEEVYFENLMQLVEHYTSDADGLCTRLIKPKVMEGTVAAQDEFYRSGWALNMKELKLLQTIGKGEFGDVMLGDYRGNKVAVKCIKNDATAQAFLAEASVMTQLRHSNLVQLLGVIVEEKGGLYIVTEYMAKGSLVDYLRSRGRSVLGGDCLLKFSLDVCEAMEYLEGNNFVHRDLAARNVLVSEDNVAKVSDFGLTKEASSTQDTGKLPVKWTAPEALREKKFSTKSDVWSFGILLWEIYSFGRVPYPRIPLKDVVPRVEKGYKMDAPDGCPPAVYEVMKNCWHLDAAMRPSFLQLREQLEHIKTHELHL
inactive: [1] -0.096 | [2] 0.051 | [3] 0.057 | [4] 0.011 | [5] -0.032

CSNK2A2 (UniProt P19784)
inactive: [1] -0.025 | [2] 0.08 | [3] 0.052 | [4] 0.028 | [5] 0.012

CLCN3 (UniProt P51790)
Chain of UniProt P51790 (P51790 whole entry, looked up): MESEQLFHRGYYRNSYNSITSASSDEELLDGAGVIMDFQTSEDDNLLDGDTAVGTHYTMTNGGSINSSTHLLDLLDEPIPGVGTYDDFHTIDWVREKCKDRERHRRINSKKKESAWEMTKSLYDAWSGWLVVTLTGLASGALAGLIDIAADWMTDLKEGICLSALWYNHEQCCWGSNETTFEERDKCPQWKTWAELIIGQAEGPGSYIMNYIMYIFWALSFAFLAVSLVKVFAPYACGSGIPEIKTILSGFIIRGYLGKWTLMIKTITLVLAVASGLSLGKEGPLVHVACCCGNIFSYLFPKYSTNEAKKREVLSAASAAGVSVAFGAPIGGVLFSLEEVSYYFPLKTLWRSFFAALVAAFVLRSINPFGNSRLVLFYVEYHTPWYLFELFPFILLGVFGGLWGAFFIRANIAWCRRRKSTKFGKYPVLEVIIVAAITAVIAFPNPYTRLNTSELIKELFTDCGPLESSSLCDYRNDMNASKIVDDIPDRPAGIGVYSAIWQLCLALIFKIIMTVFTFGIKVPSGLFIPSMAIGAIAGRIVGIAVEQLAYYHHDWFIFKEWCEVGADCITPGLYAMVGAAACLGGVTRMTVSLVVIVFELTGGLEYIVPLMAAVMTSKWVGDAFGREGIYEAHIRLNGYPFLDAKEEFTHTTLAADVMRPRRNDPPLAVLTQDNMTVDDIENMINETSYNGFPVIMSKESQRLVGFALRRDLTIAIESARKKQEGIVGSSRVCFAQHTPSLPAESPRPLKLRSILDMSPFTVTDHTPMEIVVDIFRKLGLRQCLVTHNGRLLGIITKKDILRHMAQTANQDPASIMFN
inactive: [1] 0.01 | [2] 0.025 | [3] 0.064 | [4] -0.107 | [5] 0.056

CDAN1 (UniProt Q8IWY9)
inactive: [1] -0.035 | [2] -0.049 | [3] 0.051 | [4] 0.091 | [5] 0.022

CBR1 (UniProt P16152)
inactive: [1] -0.009 | [2] 0.015 | [3] 0.01 | [4] -0.028 | [5] -0.037

CCM2 isoform 2 (UniProt Q9BSQ5)
inactive: [1] 0.013 | [2] 0.144 | [3] 0.046 | [4] -0.161 | [5] -0.046

CFAP36 isoform 2 (UniProt Q96G28)
Chain of UniProt Q96G28 (Q96G28 whole entry, looked up): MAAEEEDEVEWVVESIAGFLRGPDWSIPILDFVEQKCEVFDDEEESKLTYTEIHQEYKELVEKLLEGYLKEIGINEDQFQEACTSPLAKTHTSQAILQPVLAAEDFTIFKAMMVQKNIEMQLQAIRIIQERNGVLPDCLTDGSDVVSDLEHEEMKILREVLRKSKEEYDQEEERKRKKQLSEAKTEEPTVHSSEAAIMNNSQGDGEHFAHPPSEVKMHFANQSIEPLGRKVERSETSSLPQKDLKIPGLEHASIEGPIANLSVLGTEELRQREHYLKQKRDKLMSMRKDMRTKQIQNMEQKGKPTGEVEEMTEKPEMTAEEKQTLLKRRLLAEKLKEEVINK
inactive: [1] -0.042 | [2] 0.01 | [4] -0.009 | [5] -0.158
active: [3] 0.383

CAVIN1 (UniProt Q6NZI2)
inactive: [1] 0.017 | [2] -0.127 | [3] -0.103 | [4] 0.101 | [5] 0

CCAR2 isoform 2 (UniProt Q8N163)
inactive: [1] -0.057 | [2] -0.014 | [3] 0.079 | [4] -0.089 | [5] 0.011

CRTC3 (UniProt Q6UUV7)
inactive: [1] -0.083 | [2] 0.044 | [3] -0.065 | [4] 0.004 | [5] 0.034

CPQ (UniProt Q9Y646)
inactive: [1] 0.045 | [2] -0.077 | [3] -0.078 | [4] -0.031 | [5] 0.084

CKS1B (UniProt P61024)
Chain of UniProt P61024 (P61024 whole entry, looked up): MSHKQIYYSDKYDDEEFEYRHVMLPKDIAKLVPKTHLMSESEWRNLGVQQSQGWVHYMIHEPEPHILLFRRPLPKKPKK
inactive: [1] -0.004 | [2] 0.056 | [3] 0.024 | [4] -0.067 | [5] -0.02

CCDC57 (UniProt Q2TAC2)
inactive: [1] 0.015 | [3] 0.047 | [4] -0.161 | [5] -0.139
active: [2] 0.262

CIR1 (UniProt Q86X95)
inactive: [1] -0.075 | [2] -0.286 | [3] -0.241 | [4] 0.198 | [5] 0.217

CDK12 (UniProt Q9NYV4)
inactive: [1] 0.102 | [2] -0.425 | [3] -0.103 | [4] 0.112 | [5] 0.008

CHD3 isoform 3 (UniProt Q12873)
inactive: [1] -0.104 | [2] 0.038 | [3] 0.069 | [4] -0.038 | [5] 0.087

CHAC2 (UniProt Q8WUX2)
inactive: [1] -0.036 | [2] -0.034 | [3] -0.034 | [4] 0.008 | [5] 0.027

CPSF1 (UniProt Q10570)
inactive: [1] -0.012 | [2] -0.049 | [3] -0.017 | [4] 0.132 | [5] 0.006
